In PubChem BioAssay (NCI):
The panel holds about 83,000 compounds, 20% with a hit somewhere; the sample as a whole holds those more often.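 Values shown are percent growth following 48 h exposure of cells in 96-well plates to a single concentration of compound; below 10 was considered active.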 A number with no mark means an inactive call. Activity calls are given as the source filed them.

Columns and labels:
Experiment in all cases: NCI-60 one-dose screen, 48 h (100 = growth as untreated, 0 = no growth, -100 = all killed)
Details in all cases: 10 µM unless noted
T-47D breast = tested on: T-47D breast
BT-549 breast = tested on: BT-549 breast
MDA-MB-435 melanoma = tested on: MDA-MB-435 melanoma
SW-620 colon = tested on: SW-620 colon
MCF7 breast = tested on: MCF7 breast
HCT-116 colon = tested on: HCT-116 colon
HCC-2998 colon = tested on: HCC-2998 colon
KM12 colon = tested on: KM12 colon

SMILES | growth (T-47D breast) | growth (BT-549 breast) | growth (MDA-MB-435 melanoma) | growth (SW-620 colon) | growth (MCF7 breast) | growth (HCT-116 colon) | growth (HCC-2998 colon) | growth (KM12 colon)
O=C(Nc1ccc(-n2cc(-c3ccncc3)c(-c3ccc(Cl)c(O)c3)n2)cc1)N1CCOCC1 | 83.9% | 100% | 104% | 113% | 101% | 94.8% | 109% | 100%
O=C(O)c1ccc2c(c1Cl)C(=O)c1ccccc1C2=O | 101% | 116% | 78.3% | 107% | 94% | 93.2% | 104% | 107%
NCCCNc1nc2ccccc2c2c(=O)c3cccc(Cl)c3sc12 | 35.3% | 76.6% | -43.3% (active) | -79.4% (active) | -86.6% (active) | -92% (active) | -94.1% (active) | -72.6% (active)
COc1ccc(C(=O)COc2ccc(/C=C3\Oc4ccccc4C3=O)cc2)cc1 | 73.8% | 114% | 59.7% | 110% | 115% | 92.9% | 115% | 107%
COCCN(C(=O)c1ccc(F)cc1F)c1c(N)n(Cc2ccccc2)c(=O)[nH]c1=O | 103% | 135% | 105% | 108% | 108% | 102% | 106% | 105%
N#Cc1c2c(nn(-c3ccccc3)c1=O)C(O)=C([N+](=O)[O-])C(c1ccccc1)C2 (stereo not drawn) | 35.1% | 91.9% | 83.1% | 80.6% | 24.4% | 58.6% | 101% | 35.7%
O=C(CSc1nnc(-c2ccc(NC(=O)c3cccnc3)cc2)o1)N[C@@H](Cc1ccc(O)cc1)C(=O)O | 86% | 113% | 108% | 111% | 105% | 99.6% | 108% | 110%
Cc1ccc(S(=O)(=O)Oc2cc(OS(=O)(=O)c3ccc(C)cc3)cc(OS(=O)(=O)c3ccc(C)cc3)c2)cc1 | 97.8% | 118% | 96.2% | 92.2% | 104% | 103% | 139% | 123%
COc1cc2c(cc1-c1c(C)noc1C)ncc1nc(C3CCCCC3)n(C3CCC(OC(F)F)CC3)c12 (stereo not drawn) | -0.67% (active) | 51.5% | 41.6% | 58.3% | 15.1% | 24.8% | 42.7% | 39.2%
CCN(CC)CCCCCCNc1cc(OC)c(Cl)c2cccnc12 | 81.4% | 93.5% | 14.7% | 81.2% | 66.7% | 70.8% | 82.1% | 76.9%
O=C(Cc1ccc(F)c(F)c1)Nc1cc(C2(C(F)(F)F)CC2)nn1Cc1ccccc1 | -8.37% (active) | 14.9% | 0.174% (active) | 11.5% | -7.28% (active) | 6.07% (active) | 17.2% | 1.89% (active)
COC(=O)[C@]12CC[C@@H](C)[C@H](C)[C@@H]1C1=CC[C@@H]3[C@@]4(C)C(C=O)=C[C@@](C)(COS(C)(=O)=O)[C@@H]4C(=O)C[C@@]3(C)[C@]1(C)CC2 | 33% | 42.9% | 62.3% | 35.9% | 18.3% | 5.35% (active) | 43.4% | 23.1%
C[C@@]1(CCC#N)[C@H]2CC[C@@H]3[C@H]4[C@H](C(=O)/C=C/c5cccnc5)CC[C@]4(C#N)CC[C@@]3(C)[C@]2(C)CC[C@H]1C(=O)/C=C/c1cccnc1 | 65.2% | 80.7% | 34% | 37.2% | 39.4% | 20% | 105% | 36%
NS(=O)(=O)c1cnccc1Oc1cccc2cccnc12 | 109% | 93.3% | 108% | 106% | 93.4% | 97% | 95.9% | 107%
COc1cccc(-c2nn(-c3ccccc3)cc2-c2ccnc(NCCCNC(=O)Nc3ccc(Cl)c(Cl)c3)c2)c1 | -15% (active) | 7.49% (active) | -36.3% (active) | 12% | 5.21% (active) | 2.97% (active) | -61.8% (active) | -13.4% (active)
OC(c1cccc(-n2ccc(C(F)(F)F)n2)c1)c1cnccc1NC1CCCCCC1 (stereo not drawn) | 22.6% | 82.5% | -77.4% (active) | -86.4% (active) | -14.4% (active) | -79.4% (active) | -88.8% (active) | -47.1% (active)

SMILES | growth (T-47D breast) | growth (BT-549 breast) | growth (MDA-MB-435 melanoma) | growth (SW-620 colon) | growth (MCF7 breast) | growth (HCT-116 colon) | growth (HCC-2998 colon) | growth (KM12 colon)
Cc1cccc(Cc2cnc(NC(=O)/C=C/c3ccco3)s2)c1 | 37.2% | 25.8% | -30.7% (active) | 24.9% | 14.9% | 18.1% | 6.44% (active) | 13.3%
O=C(/C=C/c1ccco1)c1ccc(Nc2nc(Nc3ccc(F)cc3)nc(Nc3ccc(Cl)cc3)n2)cc1 | 46.6% | 78.7% | 88.5% | 84.4% | 33.4% | 62.5% | 54.8% | 65.2%
CCCCCCCC/C=C\CCCCCCCCOc1ccccc1CC(=O)NCC[N+](C)(C)C | 94.4% | 77.4% | 95.6% | 69.5% | 73% | 65.8% | 33.7% | 36.4%
Cc1ccc2nc(NC(=O)CSc3nc(Nc4ccc([N+](=O)[O-])cc4)c(C#N)c(-c4ccccc4)n3)sc2c1 | -58.4% (active) | 91.1% | 107% | 105% | 87.1% | 89.5% | 102% | 101%
CC1=CN2C(=O)C3C4=C(CCCC4)SC3N=C2CN1c1c(C)cccc1C (stereo not drawn) | 81.1% | 108% | 94.4% | 88.9% | 112% | 55% | 97.3% | 97.4%
Cc1ccc(-n2nc3c(c(C#N)c2=O)CC(c2ccccc2Cl)C([N+](=O)[O-])=C3O)cc1 (stereo not drawn) | 73.4% | 103% | 102% | 109% | 94% | 63.8% | 113% | 106%
Cc1ccc(Nc2ccc(Nc3ccc(C)cc3)c3c2C(=O)c2cccc(O)c2C3=O)cc1 | 104% | 113% | 104% | 99.4% | 87.6% | 99% | 109% | 92.7%
Cc1ccc(N(C(=O)CCc2c[nH]c3ccccc23)[C@H](C(=O)Nc2ccc(Cl)cc2)c2cccc([N+](=O)[O-])c2)cc1 | 72.5% | 69.7% | 81.3% | 69.1% | 90.1% | 79.8% | 87.8% | 60.6%
O=c1c2cc(F)ccc2sc2c(Nc3cccnc3)nc3ccccc3c12 | 84.7% | 98.7% | 99.1% | 85.6% | 55.1% | 61.5% | 94.1% | 89.2%
COc1ccc(-c2nc3ccc4[nH]ncc4c3c3c2CCCC3)cc1B(O)O | 46.9% | 41.4% | 32.4% | 33.4% | 60.1% | 27% | 69.8% | 42.7%
COc1ccc2c(c1)[nH]c(=O)c1c3cccnc3cn21 | 60.2% | 45.6% | -6.86% (active) | 20% | 20.5% | 15.2% | 21.5% | 14.5%
CCOC(=O)C/C(C)=N\NC(=O)c1ccncc1 | 92.1% | 97.8% | 91.7% | 107% | 93.2% | 89.3% | 98.7% | 107%
Nc1cc2c3c(cccc3c1)C(=O)N(CCN1CCCC1)C2=O | 18% | 74.7% | 48.7% | 20.3% | 6.93% (active) | 17.4% | 44.1% | 34.7%
C=C1C(=O)O[C@H]2[C@H]1CC/C(COC(=O)C(=O)c1cn(C)c3ccc(OC)cc13)=C\CC[C@@]1(C)O[C@@H]21 | -55.3% (active) | -79.1% (active) | -79.2% (active) | -63.6% (active) | -34.8% (active) | -95.1% (active) | -65.3% (active) | -65% (active)
NC(N)=Nc1nc2ccccc2n2c1nc1ccccc12 | 40.7% | 83% | 33.3% | 24.9% | 8.98% (active) | 18.2% | 46.3% | 33.6%
